Results on 24 compounds are retold here after PubChem BioAssay (NCI).

What all share (experiment): NCI-60 one-dose screen, 48 h (100 = growth as untreated, 0 = no growth, -100 = all killed)
What all share (settings): 10 µM unless noted

The subject of experiment [1] is HCT-15 colon.
Experiment [2] concerns HT29 colon.
Experiment [3] has as its system SNB-75 CNS.
Experiment [4] relates to SNB-19 CNS.
In experiment [5] the test system is U251 CNS.
In experiment [6] the test system is PC-3 prostate.
In experiment [7] the test system is SK-MEL-5 melanoma.
For experiment [8], the system named is UACC-62 melanoma.
Experiment [9] concerns LOX IMVI melanoma.
In experiment [10] the test system is SK-MEL-28 melanoma.

About 83,000 compounds went through this panel and 20% of them were active in at least one assay; those are over-represented in the sample as a whole.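 The endpoint reported here, percent growth, reads 100 for growth as untreated, 0 for no net growth and -100 for all cells dead.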 Values without a mark were called inactive. Active and inactive are the calls of the source. The calls were made as follows: active = growth percent below 10; inactive = the rest.

As for `NC(=O)c1ccc[n+](Cc2ccc(Cl)cc2Cl)c1`, the growth was 105% in experiment [1]; 91.3% in experiment [2]; 102% in experiment [3]; 101% in [4]; 89.6% in [5]; 88.9% in experiment [6]. The growth is 97.6% in experiment [7], 93.2% in [8], 95.8% in [9] and 108% in [10].

Turning to `COc1c(CCC[P+](c2ccccc2)(c2ccccc2)c2ccccc2)cc2c(c1OC)OCO2`, the growth in experiment [1] is 92.3%; in experiment [2], 38.2%; in experiment [3] it was -3.69% (active); in experiment [4], 9.64% (active); in experiment [5], 7.32% (active); in experiment [6] it was -0.165% (active). For the same compound, the growth in [7] was -68.6% (active); in experiment [8] it was -3.8% (active); in experiment [9], 15.9%; in experiment [10] it was 25.1%.

As for `O=C(/C=C/c1cccc(O)c1)c1cccc(-n2cc(-c3ccc4ccccc4c3)[nH]c2=O)c1`, the growth is 2.35% (active) in experiment [1]; -72.7% (active) in [2]; 4.8% (active) in experiment [3]; -43.2% (active) in [4]; -86.6% (active) in experiment [5]; 5.01% (active) in [6]. In addition, the growth is -2.25% (active) in experiment [7], 11.4% in experiment [8], -78.2% (active) in experiment [9] and 42.9% in experiment [10].

Turning to `N#CC1=C(c2ccc(Br)cc2)NC(SCC(=O)c2ccc(Br)cc2)NC1=O` (stereo not given), the growth in experiment [1] was 103%; in experiment [2], 105%; in [3], 98.7%; in experiment [4] it was 110%; in experiment [5], 108%; in experiment [6] it was 92.4%. The growth was 110% in experiment [7], 109% in [8], 106% in experiment [9] and 111% in experiment [10].

As to `CC(C)(C)n1cc(-c2ccnc(NCCCNS(=O)(=O)c3ccccc3)c2)c(-c2ccccc2)n1`, the growth in experiment [1] is 26.5%; in experiment [2], 24.7%; in [3] it was 65.1%; in experiment [4], 89.4%; in [5], 64.3%; in experiment [6] it was 35.6%. Besides, the growth was 53.2% in experiment [7], 61.8% in [8], 50.9% in experiment [9] and 97% in experiment [10].

In the case of `C=C1C(=O)O[C@H]2[C@H]1CC/C(COC(=O)C(=O)c1cn(C)c3ccc(OC)cc13)=C\CC[C@@]1(C)O[C@@H]21`, the growth was -53.1% (active) in experiment [1]; -52.7% (active) in experiment [2]; -76.7% (active) in experiment [3]; -13.8% (active) in experiment [4]; -92.5% (active) in experiment [5]; -59.2% (active) in experiment [6]. Also, the growth in experiment [7] is -100% (active); in experiment [8] it was -84.8% (active); in [9] it was -88.5% (active); in experiment [10], -65.3% (active).

As to `COc1ccc(-c2nc(SCCC(C)C)nc(N/N=C\c3cccc(Cl)c3)c2C#N)cc1`, the growth in experiment [1] was 82.2%; in [2], 83.2%; in experiment [3], 4.61% (active); in experiment [4] it was 76.2%; in experiment [5] it was 29.1%; in [6] it was 83.7%. The growth in [7] is 96%; in experiment [8], 89.6%; in [9] it was 70.9%; in [10] it was 112%.

Consider `C=CCOC1=CC(=O)c2ccccc2C1=O`, for which the growth in experiment [1] was 94.9%; in experiment [2], 80.5%; in [3], 48%; in experiment [4], 104%; in experiment [5], 86.7%; in experiment [6], 85.9%. The growth is 27.3% in [7], 57% in experiment [8], 3.82% (active) in experiment [9] and 87% in [10].

Regarding `CCN(CC)S(=O)(=O)c1cccc(-c2ccc3c(NC(=O)C4CC4)n[nH]c3c2)c1`, the growth in [1] was 23.5% [6.25 µM]; in experiment [2], 3.07% [6.25 µM] (active); in experiment [3], -7.53% [6.25 µM] (active); in experiment [4], 30.6% [6.25 µM]; in experiment [5], 12.1% [6.25 µM]; in experiment [6] it was 16.9% [6.25 µM]. For the same compound, the growth is -37.2% [6.25 µM] (active) in experiment [7], 28.7% [6.25 µM] in experiment [8], 10.5% [6.25 µM] in experiment [9] and 29.2% [6.25 µM] in [10].

Turning to `COc1ccc2oc3c(C)c4c(c(C)c3c2c1)C(=O)N(Cc1ccccc1)C4=O`, the growth in [1] is 101%; in experiment [2] it was 96.1%; in [3], 85.9%; in experiment [4] it was 95.1%; in experiment [5] it was 83.5%; in [6], 85.5%. Besides, the growth is 99.6% in experiment [7], 92.5% in [8], 94% in experiment [9] and 103% in [10].

Take `CN(C)CCC=C1c2ccccc2C(C)(C)c2ccccc21`: the growth in experiment [1] is 83.9%; in experiment [2], 30.5%; in experiment [3] it was 79.3%; in experiment [4], 86.1%; in experiment [5] it was 78.9%; in [6] it was 55.5%. In addition, the growth in experiment [7] is 64.3%; in experiment [8], 71.2%; in experiment [9], 69.6%; in experiment [10], 54.5%.

Turning to `Cc1ccc(N(C(=O)CCc2c[nH]c3ccccc23)[C@H](C(=O)Nc2ccc(Cl)cc2)c2cccc([N+](=O)[O-])c2)cc1`, the growth in experiment [1] was 70.7%; in experiment [2] it was 86.5%; in experiment [3] it was 84.1%; in experiment [4], 92.2%; in [5], 78%; in [6], 62.2%. Also, the growth is 75.9% in experiment [7], 33.7% in experiment [8], 45.1% in experiment [9] and 114% in experiment [10].

Take `Nc1nc(N)c2c(n1)NC(c1ccccc1)C1CCc3ccccc3C1=N2` (stereo not given): the growth in [1] is 39%; in [2], 27.9%; in [3] it was 54.7%; in [4], 67.2%; in experiment [5], 37.1%; in experiment [6] it was 40.8%. For the same compound, the growth in experiment [7] is -23.3% (active); in experiment [8] it was 49.3%; in [9], 44.5%; in [10], 76.4%.

For `Fc1cnc(NC2CC2)nc1-c1cnc2ccc(N3CCOCC3)cn12`, the growth is 1.15% (active) in [1]; 0.985% (active) in experiment [2]; -42.9% (active) in experiment [3]; 11.5% in experiment [4]; 8.28% (active) in experiment [5]; 5.58% (active) in experiment [6]. For the same compound, the growth was -53.1% (active) in [7], -80.6% (active) in experiment [8], 4.17% (active) in experiment [9] and -4.09% (active) in experiment [10].

Consider `COC(=O)[C@]12CC[C@@H](C)[C@H](C)[C@@H]1C1=CC[C@@H]3[C@@]4(C)C(C=O)=C[C@@](C)(COS(C)(=O)=O)C4[C@H](O)C[C@@]3(C)[C@]1(C)CC2` (stereo not given in full), for which the growth in experiment [1] was -70.3% (active); in experiment [2] it was -85.2% (active); in [3], -92.1% (active); in experiment [4] it was -67.7% (active); in experiment [5], -96.2% (active); in experiment [6], -36% (active). For the same compound, the growth in [7] is -91.6% (active); in experiment [8], -38.4% (active); in [9], -97.3% (active); in [10], -57.7% (active).

For the compound `CC(=O)N1C(=S)NC(=O)C1Cn1c(-c2ccccc2)nc2ccccc21` (stereo not given), the growth was 98.3% in [1]; 107% in [2]; 76.2% in experiment [3]; 93.3% in experiment [4]; 101% in experiment [5]; 97.8% in experiment [6]. In addition, the growth is 99.1% in [7], 91.5% in [8], 95.8% in experiment [9] and 106% in experiment [10].

Take `Cc1ccc(/C=C2\C(=O)N(C)c3ccc(S(=O)(=O)Nc4ccc(C(C)(C)C)cc4)cc32)s1`: the growth is 68% in [1]; 64.9% in experiment [2]; -18.3% (active) in experiment [3]; 58.3% in experiment [4]; 20.5% in [5]; 52.9% in experiment [6]. The growth in experiment [7] was 82.3%; in experiment [8], 60.7%; in experiment [9], 28.2%; in [10], 69.1%.

Regarding `COc1ccc(OC)c2c1[nH]c(=O)c1c3ncccc3cn21`, the growth was 22.8% in experiment [1]; -9.43% (active) in experiment [2]; 59.7% in experiment [3]; 30.3% in experiment [4]; 22.5% in experiment [5]; 33.6% in experiment [6]. Besides, the growth in experiment [7] was 33.3%; in experiment [8] it was 23.4%; in [9] it was 8.59% (active); in experiment [10], 64.3%.

As to `COc1cc(/C=C/C(=O)c2ccc(Nc3nc(Nc4ccc(F)cc4)nc(Nc4ccc(Cl)cc4)n3)cc2)cc(OC)c1OC`, the growth in experiment [1] is 55%; in experiment [2], 3.82% (active); in experiment [3], 0.259% (active); in experiment [4] it was 101%; in experiment [5], 27.5%; in experiment [6], 21.4%. In addition, the growth was 33.5% in [7], 56.5% in experiment [8], 37.3% in experiment [9] and -32.9% (active) in experiment [10].

For `Cc1ccc(NS(=O)(=O)c2ccc3c(c2)C2OCCC2C(c2ccc(C(=O)C(C)C)cc2)N3)cc1C` (stereo not given), the growth was 32.3% in [1]; 44.9% in experiment [2]; 61.8% in experiment [3]; 68.2% in [4]; 49.1% in experiment [5]; 28.8% in experiment [6]. Also, the growth in experiment [7] is -32.4% (active); in [8], 47.2%; in experiment [9], 64.2%; in [10], 51.3%.

With `COc1cc(/C=C/C(=O)N2CCN(C(=O)c3cc(OC)c(OC)c(OC)c3)CC2)ccc1OCCCN1C(=O)c2cccc3cccc(c23)C1=O`, the growth in experiment [1] was 72%; in experiment [2] it was 91.8%; in experiment [3], 93.1%; in experiment [4], 99.5%; in experiment [5], 83.4%; in experiment [6], 25.5%. Besides, the growth is 75.5% in experiment [7], 64.3% in [8], 68.8% in experiment [9] and 81.9% in [10].

Turning to `CCCCC1CCCCN1C(=O)OCC` (stereo not given), the growth was 103% in experiment [1]; 94.1% in [2]; 97.8% in experiment [3]; 106% in [4]; 96.1% in experiment [5]; 93.5% in experiment [6]. The growth in [7] is 111%; in [8], 107%; in [9] it was 101%; in experiment [10], 104%.

Consider `N#Cc1c(N)nn(C(=O)c2ccc(NC(=O)c3ccccn3)cc2)c1-c1ccc(Cl)cc1`, for which the growth was 32.9% in experiment [1]; 18.1% in experiment [2]; 27.3% in [3]; 23.4% in experiment [4]; -39.2% (active) in experiment [5]; 15.5% in experiment [6]. In addition, the growth in experiment [7] was 25%; in [8] it was 43.1%; in experiment [9], 30.5%; in [10], 70.4%.

With `O=C(Nc1ccc(-n2cc(-c3ccncc3)c(-c3ccc(Cl)c(O)c3)n2)cc1)N1CCOCC1`, the growth in experiment [1] is 102%; in [2], 98.1%; in [3], 93.3%; in experiment [4] it was 103%; in experiment [5], 96.9%; in experiment [6] it was 87.4%. For the same compound, the growth in experiment [7] was 99.1%; in experiment [8] it was 101%; in experiment [9] it was 98%; in experiment [10], 100%.
